From PubChem BioAssay
An excerpt weighted towards active compounds, which were near 2.5% of everything screened.
POLI inh: qHTS for Inhibitors of Polymerase Iota; Pol iota fluorescent replication assay, 10 min; Potency, µM (doses to about 115 µM), without a hit: at the top dose activity, negative = inhibition, actives largely listed as inhibitors; hit rate 1% among 390,000
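Pol iota at 10 nM preincubated 15 min with compounds at room temperature; reaction started with fluorescent substrate, 50 nM final. Fluorescence read kinetically at 0 and 10 min; buffer-only wells as negative control.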
POLB inh: qHTS Assay for Inhibitors of DNA Polymerase Beta; Potency, µM (series often up to 114 µM), for inactives: at the highest dose activity change, negative = inhibition, hits mostly inhibitors; hit rate 1.3% among 340,000; Pol beta primer extension/strand displacement, fluorescence kinetic; P06746; note: % is set by controls: 0 for no effect and ±100 for the full control effect
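Pol beta (10 nM) and compounds were preincubated 15 min at room temperature, then 50 nM substrate (final) started primer extension/strand displacement. Reads were taken at 0 and 10 min; concentration-response data were fitted to a four-parameter Hill equation.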
APE1 inh: qHTS Assay for Inhibitors of the Human Apurinic/apyrimidinic Endonuclease 1 (APE1); recombinant APE1, TAMRA/BHQ-2 abasic DNA cleavage fluorescence; DNA repair nuclease/redox regulator APEX1 (Homo sapiens), P27695; hit rate 0.35% among 350,000; Potency, µM (top dose mostly 65.8 µM), inactives show top-dose activity change, negative = inhibition, actives largely listed as inhibitors; AID 2517, 2012;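 note: plate controls were vehicle for no effect and reference inhibitor for full effect; nearly all actives have a fitted effect of over 55% in size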
Target sequence (P27695 whole entry, looked up): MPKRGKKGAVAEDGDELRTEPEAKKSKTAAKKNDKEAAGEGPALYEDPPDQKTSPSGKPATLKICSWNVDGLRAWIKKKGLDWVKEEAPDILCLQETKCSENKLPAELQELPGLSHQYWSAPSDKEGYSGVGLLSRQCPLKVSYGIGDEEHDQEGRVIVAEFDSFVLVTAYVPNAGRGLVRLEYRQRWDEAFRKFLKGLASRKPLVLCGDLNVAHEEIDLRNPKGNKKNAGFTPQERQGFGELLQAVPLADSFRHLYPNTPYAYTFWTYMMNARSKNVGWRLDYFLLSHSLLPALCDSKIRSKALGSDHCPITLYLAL
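Activity was derived from the fluorescence gain between first and third kinetic reads (60 s intervals, ex 525/em 598 nm) after 50 nM THF-abasic TAMRA/BHQ-2 duplex was added to 0.75 nM APE1 preincubated 15 min with compound.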
Pol kappa inh-1: qHTS for Inhibitors of Polymerase Kappa | DNA polymerase kappa (Homo sapiens), Q9UBT6 | purified Pol kappa, fluorescent DNA synthesis assay, 10 min | Potency, µM (doses to about 107 µM), for inactives: top-dose activity, negative = inhibition, most hits filed as inhibitors | hit rate 0.53% among 400,000; note: % is set by controls: 0 for no effect and ±100 for the full control effect
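Kinetic fluorescence readout at 0 and 10 min followed reaction start with substrate at 50 nM final. Beforehand, enzyme (10 nM Pol kappa) stood 15 min with compound at room temperature; buffer-only wells were negative controls.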
Pol eta inh-1: qHTS for Inhibitors of Polymerase Eta | recombinant Pol eta, fluorescent DNA replication assay | Potency, µM (top dose mostly 114 µM), for the others: at the highest dose activity change, negative = inhibition, usual class: inhibitors | AID 588591, 2011 | hit rate 1.2% among 390,000; note: % is set by controls: 0 for no effect and ±100 for the full control effect
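Pol eta at 10 nM preincubated with compounds 15 min at room temperature; reaction started with fluorescent substrate (50 nM final) and read kinetically at 0 and 10 min.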
L3MBTL1 inh: qHTS Assay for the Inhibitors of L3MBTL1. AlphaScreen L3MBTL1–H3K9me1 peptide binding. Lethal(3)malignant brain tumor-like protein 1 (Homo sapiens), Q9Y468. Potency, µM (doses to about 57.1 µM), without a hit: at the highest dose activity, negative = inhibition, usual class: inhibitors. hit rate 0.66% among 230,000; note: % is set by controls: 0 for no effect and ±100 for the full control effect; nearly all actives have a fitted effect of over 60% in size
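Displacement of a biotinylated histone H3(1-15) peptide monomethylated at Lys9 (75 nM) from L3MBTL1 (50 nM) was measured by AlphaScreen after a 30 min room-temperature compound incubation; cefsulodin titration served as intraplate control.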
Pol kappa inh-2: qHTS for Inhibitors of Polymerase Kappa: Confirmatory Assay for Cherry-picked Compounds. hit rate 76% among 920. purified Pol-kappa, fluorescent strand-displacement substrate. AID 720501, 2013. Potency, µM, usual class: inhibitors. shares compounds with Pol eta inh-1
Pol eta inh-2: qHTS for Inhibitors of Polymerase Eta: Confirmatory Assay for Cherry-picked Compounds. shares compounds with Pol eta inh-1. Potency, µM, most hits filed as inhibitors. Pol eta primer extension, TAMRA/BHQ fluorescence, 10 min. hit rate 64% among 2,600
An asterisk follows results filed as active; ? = inconclusive; . = not tested or not shown; [ ] = another dose, or the depositor's remark. Calls come from the whole dose curve; as a rule, active = well fitted curve in the direction sought with a large enough effect; inconclusive = small, poorly fitted or top-dose-only effect, or another doubt; inactive = no such curve, though single readings can be large; an effect the other way counts as inactive or inconclusive. Potency is the fitted concentration of half-maximal effect.

SMILES | POLI inh | POLB inh | APE1 inh | Pol kappa inh-1 | Pol eta inh-1 | L3MBTL1 inh | Pol eta inh-2 | others
Nc1c(C=C2C=CC(=O)C=C2)c(=O)nc2sc(CC(=O)N3CCCCC3)nn12 | ? | -19% | 65% | -24% | 40µM* | . | 76*
CC(=O)c1sc(Nc2nc3cc4c(cc3s2)OCO4)nc1C | 106% | ? | -5% | -6% | -1% | 5% | .
Cc1ccc(N2NC(=O)/C(=C/c3ccc(-c4ccc(Cl)c(C(=O)O)c4)o3)C2=O)cc1C | ? | -2% | -10% | -44% | ? | -25% | . | Pol kappa inh-2=?
COc1cc2c(cc1NC(=O)CSc1ccccc1)oc1ccccc12 | 13% | -28% | -4% | -2% | -26% | 19% | .
Nc1nnc(CC(=O)N/N=C/c2ccc(-c3cccc(C(=O)O)c3)o2)s1 | 11µM* | -1% | -11% | 25µM* | 18µM* | . | 60*
CCOC(=O)Cc1nnc(NC(=O)CSc2nnc3c(n2)[nH]c2ccccc23)s1 | 25µM* | 18µM* | -7% | 79µM* | 20µM* | . | 43*
Cc1cc(C)cc(OCCSc2nc(-c3ccc(C(C)(C)C)cc3)nc3cc(=O)[nH]n23)c1 | -17% | 22µM* | . | -18% | ? | . | 85*
Cc1ccc2nccc(/C=C/c3ccc(N(C)C)cc3)c2c1 | 15% | . | . | -34% | . | . | .
Cc1cc(C)n(CC(=O)N/N=C/c2cc([N+](=O)[O-])ccc2O)n1 | -3% | 9% | ? | 1% | -21% | ? | .
CS(=O)(=O)N1Cc2ccccc2CC1C(=O)OCC(=O)NCc1ccccc1 (stereo not drawn) | 79µM* | . | ? | ? | 16µM* | -18% | ?
COCCN1CCc2nc(SCC(=O)Nc3ccc(Br)cc3)[nH]c(=O)c2C1 | 22% | 17% | . | 12% | -15% | . | .
Cc1ccc(-c2csc(NS(=O)(=O)c3cccc(F)c3)n2)o1 | ? | . | -2% | ? | 25µM* | 28µM* | ?
C/C(N)=C(/C#N)C(=O)COC(=O)C1Cc2ccccc2CN1S(C)(=O)=O (stereo not drawn) | 22µM* | 40µM* | ? | ? | 20µM* | -27% | 67*
CC1CCCCC1NC(=O)CCc1nc2sc3c(c2c(=O)[nH]1)CCCC3 (stereo not drawn) | ? | . | 13% | -31% | ? | -1% | .
CCCN1CNc2c(c(=O)[nH]c(=S)n2CCc2ccc(OCC)c(OCC)c2)C1 | 0% | . | . | -11% | . | . | .
CC1(C)CC[C@]2(C(=O)O[C@@H]3O[C@H](CO)[C@@H](O)[C@H](O)[C@H]3O)CC[C@]3(C)C(=CCC4[C@@]5(C)CC[C@H](O[C@@H]6O[C@H](C(=O)O)[C@@H](O[C@H]7OC[C@@H](O)[C@@H](O)[C@@H]7O)[C@H](O)[C@H]6O)C(C)(C)C5CC[C@]43C)[C@@H]2C1 (stereo partly drawn) | -6% | . | 11% | -7% | -5% | 2% | .
O=C(O)c1cc(-c2ccc(-c3c(-c4ccc5c(c4)OCO5)noc3-c3ccsc3)cc2)nc2ccccc12 | ? | -15% | 23% | -30% | 79µM* | -17% | . | Pol kappa inh-2=?
CC1=NN(c2ccc(C)cc2)C(=O)/C1=C/c1ccc(-c2cc([N+](=O)[O-])ccc2O)o1 | 20µM* | 7.1µM* | -22% | 79µM* | 20µM* | 32µM* | ? | Pol kappa inh-2=17*
C(=C\c1ccco1)/c1nc2ccccc2[nH]1 | 2% | -17% | 3% | -3% | -19% | -25% | .
CCOc1cc(CNc2ccc(O)cc2)ccc1OCc1ccc(Cl)cc1 | 7.9µM* | ? | . | ? | -23% | . | ?
Cc1cccc(Cn2c(C)c(C)c3cc(C(=O)NCc4ccco4)ccc32)c1 | -10% | ? | . | -15% | 79µM* | . | ?
COc1ccccc1OCCn1c(SCC(=O)O)nc2ccccc21 | ? | 28µM* | -16% | 79µM* | 22µM* | ? | ? | Pol kappa inh-2=34*
Cc1cc(=O)[nH]c2cc(N)ccc12 | 72% | . | . | 5% | . | . | .
CCCc1cc(=O)oc2cc(OCC(=O)NCc3cccs3)ccc12 | 20% | -22% | 18% | 14% | 4% | 10% | .
CCOCCn1cnc2sc(C(=O)Nc3ccccc3C(=O)OC)c(C)c2c1=O | -7% | 3% | . | -14%[60.1 µM] | -8% | . | .
SMILES | POLI inh | POLB inh | APE1 inh | Pol kappa inh-1 | Pol eta inh-1 | L3MBTL1 inh | Pol eta inh-2 | others
COc1ccc(/C=C2/SC(=S)N(CC(=O)O)C2=O)cc1OCc1ccc(Cl)cc1 | -1% | ? | -27% | -4% | ? | -10% | .
COc1ccccc1/C=C/C(=O)c1cc(Br)ccc1OC(=O)c1ccco1 | -6% | . | . | -23% | 4% | . | .
Cc1nc2ccc(-c3nc4ccc(N)cc4[nH]3)cc2[nH]1 | 18µM* | 13µM* | ? | 50µM* | ? | 1% | . | Pol kappa inh-2=?
O=[N+]([O-])c1ccccc1/C=N/n1c(-c2cccnc2)n[nH]c1=S | 18% | 3% | 0% | -13% | -8% | 9% | .
Cc1nn(CC(=O)NC2C(=O)N3C(C(=O)O)=C(CSc4nnnn4C)CSC23)cc1Br (stereo not drawn) | -26% | 32µM* | ? | -19% | ? | . | 76*
Cc1[nH]n(-c2ncc(-c3ccccc3)s2)c(=O)c1C(c1ccc(Cl)cc1)C(C#N)C#N (stereo not drawn) | ? | 32µM* | -4% | ? | 28µM* | -17% | ?
CCOc1cc(/C=C(/C#N)c2nc3ccccc3[nH]2)ccc1OCc1ccc(C(=O)O)o1 | -21% | 40µM* | -3% | ? | 7.9µM* | -28% | 30* | Pol kappa inh-2=34*
O=C(CCCOc1ccc(Cl)cc1Cl)Nc1ccccn1 | 75% | 0% | -4% | -12% | -23% | 12% | .
CCCC(=O)Nc1cc(-c2nc3cccnc3s2)ccc1C | ? | -25% | . | -12% | 2% | . | .
COc1ccc(/C=C2\SC(=S)N(CCC(=O)Nc3ccccc3C(=O)O)C2=O)cc1 | ? | 8% | -10% | -7% | -3% | . | .
